The chains are these.
B1: VH:VL chains; a variant is named by its letters at X, in order (parent)
chain 1: QVQLVQSGAEVKKPGASVKVSCKASGYTFTDYXMHWVRQAPGQGLEWMGXVNPNXXXTTYNQKFEGRVTMTTDTSTSTAYMELRSLRSDDTAVYYCARXNXLDXWGQGTTVTVSS
chain 2: DIQMTQSPSSLSASVGDRVTITCSVSSSVSSIYLHWYQQKPGKAPKLLIYSTSNLASGVPSRFSGSGSGTDFTLTISSLQPEDFATYYCQVYSGYPLTFGGGTKVEIK

This is one part of the list. The hit rate among all sequences tested is not known here.

The assay covers variants of B1. As to the kind of experiment: yeast display scFab, FACS + sequencing. Conditions: with MET. An outline of the steps: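 Round-3 sorted and input populations from a heavy-chain CDR mutant scFab yeast library were deep sequenced in two replicates. Sorting used FACS on cells labelled for 3 h at room temperature with 1 nM HGFR-Fc and anti-Myc in PBSB with 1% milk, keeping the top 50% antigen-positive cells. Any sequence seen in both antigen-positive samples was called a binder, while one seen only in the input was called a non-binder.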
Regarding AKTRDFVA, the antigen binding call was “no binding”. Take DTAGDAAV: the antigen binding call was “no binding”.

Regarding VRTEDDAS, the antigen binding call is recorded as “no binding”.

Turning to FKAEAFSF, the antigen binding call is given as “no binding”. For FKRGSSLF, the antigen binding call is “binds”.

In the case of VKETSVLF, the antigen binding call was “no binding”. Take FERTSALF: the antigen binding call is reported as “no binding”. In the case of VKRGSSLF, the antigen binding call is listed as “binds”.

Consider VRRGSSAS, for which the antigen binding call is given as “binds”. For VAKRDSAS, the antigen binding call was “no binding”. On to VAGTGSSV, for which the antigen binding call is “no binding”. As for DAEATDGA, the antigen binding call is recorded as “no binding”.

For DATGGDGY, the antigen binding call is “no binding”.

In the case of DTGGSASA, the antigen binding call was “no binding”. As to YRKRGAGD, the antigen binding call is given as “binds”. The result for YRKRGAVD reads “binds”; that for YRKRGAAD, “binds”. As for YAKRDAGD, the antigen binding call is given as “no binding”. As to YRKGGAVD, the antigen binding call was “binds”. With AKATADVD, the antigen binding call is on record as “no binding”. With DTGGGDAV, the antigen binding call is on record as “no binding”.

For the variant YAGAGSAD, the antigen binding call is “no binding”.

In the case of YKGAGSAD, the antigen binding call is listed as “no binding”.

With YRGAGAAD, the antigen binding call is on record as “binds”.

For YRGAGSAD, the antigen binding call was “binds”. For YKGKGAWV, the antigen binding call is given as “binds”. For the variant YAGKGAWV, the antigen binding call is reported as “no binding”. With YKGKSAWV, the antigen binding call is “binds”.

Turning to VKGKGDWV, the antigen binding call is “no binding”. On to YKTKSDWV, for which the antigen binding call was “no binding”. Turning to DEGGTDSA, the antigen binding call is “no binding”. The result for YKGKGFAA reads “no binding”; that for SKGKGVGA, “binds”; that for YKGKGSAA, “binds”. For SKAKGSAA, the antigen binding call was “binds”.

On to SKGKGSAA, for which the antigen binding call is “binds”.

Turning to SKRRSVGA, the antigen binding call is given as “no binding”. For SEEEGSAA, the antigen binding call was “no binding”. SKGKGSSA: the antigen binding call is listed as “no binding”. For the variant AARADSGD, the antigen binding call was “no binding”. With DEGRSVAA, the antigen binding call was “no binding”.

DAARAVSS: the antigen binding call is given as “no binding”. On to VAKADALD, for which the antigen binding call is on record as “no binding”. Turning to FKGEGDSA, the antigen binding call is on record as “no binding”. VKGKGSAA: the antigen binding call is “binds”. For YRGKGSAA, the antigen binding call was “binds”. VRAGGDSF: the antigen binding call is recorded as “no binding”. Regarding VRERGDWF, the antigen binding call is reported as “no binding”. Consider YAEGASSF, for which the antigen binding call is reported as “no binding”. On to YRERGSSF, for which the antigen binding call is “binds”.

As to VTAESSSF, the antigen binding call is “no binding”. The result for VRARGSSF reads “binds”; that for VRERGSSF, “binds”; that for AETAGAAA, “no binding”. Consider DAATAYGS, for which the antigen binding call was “no binding”. Turning to FATRASGD, the antigen binding call is “no binding”. The result for FRGKGSGD reads “binds”. Consider FATKGFGD, for which the antigen binding call is on record as “no binding”. FRTKGSGD: the antigen binding call is on record as “binds”. For the variant FRGTGSGD, the antigen binding call is “no binding”. As to VEEEGDGV, the antigen binding call is reported as “no binding”.

On to YAGTGFWV, for which the antigen binding call is “no binding”. The result for DEGGTDAV reads “no binding”; that for FRGKGASV, “binds”. With FREGSASV, the antigen binding call is “no binding”. Regarding FREEGFSV, the antigen binding call is on record as “no binding”. As to FKGKGAVV, the antigen binding call is on record as “binds”.

Take FRGKGAAV: the antigen binding call was “binds”. The result for YKGRASAV reads “no binding”. Take FKGKGAAF: the antigen binding call is reported as “no binding”. The result for YKGKGSAV reads “binds”; that for DATGGSGD, “no binding”.

Turning to FKATTVVD chain 1 S88F, the antigen binding call is “no binding”. For the variant YKGGGSAV, the antigen binding call is reported as “binds”. Consider YRGKGSAV, for which the antigen binding call is reported as “binds”. Turning to VKGKGDAV, the antigen binding call is given as “no binding”.

With YEGGGSAV, the antigen binding call is reported as “no binding”. As for FKGRGAAS, the antigen binding call is given as “binds”.

With FRGKGSAV, the antigen binding call is reported as “binds”. For DKGGGFAV, the antigen binding call was “no binding”. For AKGKGAAV, the antigen binding call is recorded as “no binding”. As for FKGKGAAV, the antigen binding call was “binds”.

Consider DAGGADAV, for which the antigen binding call is recorded as “no binding”. Take DEGGTDWY: the antigen binding call is “no binding”. Consider YTRGAAGY, for which the antigen binding call is given as “no binding”. The result for YKRGDAGY reads “binds”; that for YKRRDAVY, “no binding”. The result for YKRESAGY reads “binds”; that for YARETDVV, “no binding”. On to DGARNAGV, for which the antigen binding call is “no binding”. As to VTGTGSSA, the antigen binding call is on record as “no binding”. Take YRKGGFSS: the antigen binding call is given as “no binding”. The result for YRKGGAAS reads “binds”. Turning to FRKGGAGS, the antigen binding call is “binds”. The result for YRKGGAGS reads “binds”. With FRKRSFSS, the antigen binding call was “no binding”. On to YRTEGAVA, for which the antigen binding call is reported as “binds”.

As for YRRGAAAA, the antigen binding call is given as “binds”. Turning to ARRGSDVA, the antigen binding call is “no binding”. In the case of YTRGADGA, the antigen binding call is listed as “no binding”. DREEGAVA: the antigen binding call is given as “no binding”.

Take YRRGGAAA: the antigen binding call is recorded as “binds”.

For the variant YRRGSAVA, the antigen binding call is “binds”. Consider YETGAAAA, for which the antigen binding call is “no binding”. For the variant DETGGDWF, the antigen binding call was “no binding”. With VEEEGDWV, the antigen binding call is given as “no binding”. VTGTGDWF: the antigen binding call is “no binding”. Regarding YRRGGAVA, the antigen binding call was “binds”.

Turning to YRRGSAWA, the antigen binding call is listed as “binds”. With YRRGGAWA, the antigen binding call is listed as “binds”. Turning to YREKAAWA, the antigen binding call is “no binding”. In the case of YRRGAAWA, the antigen binding call was “binds”. With YTRGADWA, the antigen binding call is recorded as “no binding”. For the variant DEGGDDAA, the antigen binding call is “no binding”.

As for VKGRADSA, the antigen binding call is given as “no binding”. In the case of VEKTGVGA, the antigen binding call is reported as “no binding”. The result for YRAKGAAA reads “binds”; that for YRAESAAA, “binds”. Regarding YEAGTAVA, the antigen binding call is “no binding”. The result for YRAGTAAA reads “binds”; that for DRAGDAAA, “no binding”. Regarding YRAGSAAA, the antigen binding call is reported as “binds”. For the variant YAAKTAAA, the antigen binding call is reported as “no binding”. For the variant VAEGGYAV, the antigen binding call is “no binding”. In the case of VTAEDFGV, the antigen binding call is reported as “no binding”.

AARADAVA: the antigen binding call is given as “no binding”. With DGGKNDLA, the antigen binding call was “no binding”. With VEGRGDVF, the antigen binding call is reported as “no binding”. As for VKGRGDSF, the antigen binding call is recorded as “no binding”. For the variant VKEKGDSA, the antigen binding call is reported as “no binding”. For VKEKGSLF, the antigen binding call is given as “binds”. The result for YAGRGDWF reads “no binding”; that for YKGRGSWF, “binds”. As for YGGRGSWV, the antigen binding call was “no binding”.

Consider VTGRGDVF, for which the antigen binding call was “no binding”. On to VKGRGSVF, for which the antigen binding call is on record as “binds”. On to DKGRGSSA, for which the antigen binding call is “no binding”. For the variant VKGRGSSF, the antigen binding call is listed as “binds”.

In the case of VKEKGYLV, the antigen binding call is on record as “no binding”.

VTTRADVV: the antigen binding call is listed as “no binding”. Consider YTGGADAV, for which the antigen binding call is reported as “no binding”. Consider YKGRGALF, for which the antigen binding call is reported as “binds”. The result for YKGRGSLF reads “binds”; that for DGARGALF, “no binding”.

Take VKGRGSLF: the antigen binding call is listed as “binds”.

For the variant YKARSALF, the antigen binding call was “binds”. Take VKGRASGF: the antigen binding call is recorded as “no binding”. Turning to DAGGADWA, the antigen binding call is “no binding”. Consider SARTDFWF chain 1 K19N, for which the antigen binding call is given as “no binding”.

With ATKTAFVS chain 1 M34I, the antigen binding call is on record as “no binding”. As for SEAGDAVV, the antigen binding call is listed as “no binding”. In the case of VTTRADVY, the antigen binding call is given as “no binding”. As for FKGEGAGV, the antigen binding call was “no binding”. Turning to FRGESAGS, the antigen binding call was “binds”.

Consider FRGESAGV, for which the antigen binding call is listed as “binds”.

On to DAKENDVF, for which the antigen binding call is given as “no binding”. With VEGTSDLS, the antigen binding call was “no binding”. On to YRKGGSGA, for which the antigen binding call was “binds”. With YTTGGDGA, the antigen binding call is listed as “no binding”.

On to YAKADSGA, for which the antigen binding call was “no binding”. The result for YRKGSSGA reads “binds”. For YRTGGSGA, the antigen binding call is “binds”.

Take FARKGSGA: the antigen binding call is reported as “no binding”.

YRRKGSGA: the antigen binding call was “binds”. As for YTKRSSGA, the antigen binding call is recorded as “no binding”. Regarding YKTGGSGA, the antigen binding call is listed as “binds”. DATGGSGA: the antigen binding call is reported as “no binding”.

As to VKTGGAGA, the antigen binding call is “no binding”. The result for DAGTGSWD reads “no binding”; that for YRGRSSWD, “binds”. Take YRGKASWD: the antigen binding call was “binds”. The result for YRGRDSWD reads “binds”; that for VTTKSSSA, “no binding”. ATATADWA: the antigen binding call was “no binding”. Regarding DKRKGVAF, the antigen binding call was “no binding”.

Regarding VKGRASSV, the antigen binding call is listed as “no binding”. As for VRTEDSSV, the antigen binding call is “binds”.

Turning to VRTEDDWV, the antigen binding call was “no binding”. In the case of VRAGDSSV, the antigen binding call was “binds”. The result for VRAGDDGV reads “no binding”.

Consider VTEEGSSV, for which the antigen binding call is recorded as “no binding”. The result for VETEGSSV reads “no binding”; that for VRAEGSSV, “binds”. The result for VRRKSSSV reads “binds”; that for VRTEDFGV, “no binding”; that for VEAGDSWV, “no binding”. Turning to VTGTASSV, the antigen binding call is given as “no binding”. Take VETEGDGV: the antigen binding call is “no binding”.

On to ATGANAGD, for which the antigen binding call was “no binding”. In the case of AETGASLS, the antigen binding call is on record as “no binding”. On to DTKAADWV, for which the antigen binding call was “no binding”.

On to SAREGALD, for which the antigen binding call is on record as “no binding”. The result for DATGGALD reads “no binding”; that for SRRRGALD, “binds”. Turning to DRRRGALD, the antigen binding call is listed as “binds”. In the case of SGRGNALD, the antigen binding call is given as “no binding”. For the variant DREGGVSD, the antigen binding call is on record as “no binding”. The result for VTATADWA reads “no binding”; that for VKGRADWD, “no binding”.

For SEEEGAGD, the antigen binding call was “no binding”.

VAGTGDGV: the antigen binding call was “no binding”. As to YRGKDALA, the antigen binding call is reported as “binds”. YRRKDALA: the antigen binding call was “binds”. On to YAKRDALA, for which the antigen binding call is recorded as “no binding”. For YRAKDALA, the antigen binding call is “binds”.

Consider VRRKDFLA, for which the antigen binding call is on record as “no binding”. As for DTTGSDWV, the antigen binding call is “no binding”.

Take VAGTGDVY: the antigen binding call was “no binding”. Turning to VKGRSVGY, the antigen binding call was “no binding”.

Turning to YRGRGVGY, the antigen binding call is given as “binds”. Take VRGRGVGY: the antigen binding call is on record as “binds”. The result for YRGRDVGY reads “no binding”.
